DAX1 inh-1 = inhibits human nuclear receptor DAX1; inhibition, % at 6.75 µM; 340,000 compounds, 0.99% hits; P51843; HEK293 Gal4-DAX1 luciferase reporter, luminescence; AID 504766;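 active means inhibition above the mean over all tested compounds plus 3 SD, cut at about 4.2% in these data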;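 further: 0% = DAX1-transfected cells with DMSO and 100% = empty-vector control cells with DMSO; inhibition shows as a rise in luminescence from relieved DAX1 repression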
Target sequence (P51843 207-470 limits assumed): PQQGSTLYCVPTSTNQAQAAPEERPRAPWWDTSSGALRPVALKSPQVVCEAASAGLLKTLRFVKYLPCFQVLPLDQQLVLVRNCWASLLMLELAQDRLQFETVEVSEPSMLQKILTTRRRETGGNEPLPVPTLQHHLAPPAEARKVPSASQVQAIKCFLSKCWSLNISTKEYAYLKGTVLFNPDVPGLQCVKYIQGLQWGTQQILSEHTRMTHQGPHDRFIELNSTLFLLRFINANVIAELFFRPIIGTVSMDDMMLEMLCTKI
hgDAF-12 ag = agonists of H. glycines DAF-12 nuclear receptor; 370,000 compounds, 1.8% hits; AID 687014; activation, % at 6.8 µM; HEK293 GAL4-hgDAF12 UAS-luciferase reporter, agonist luminescence; normalized to butyrate control;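 active means activation above a cutoff set at the mean of all screened compounds plus 3 SD, cut at about 10% in these data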;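 further: 0% = DMSO wells and 100% = sodium butyrate wells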
SMARCA2 activ = SMARCA2 function activation, primary screen; MG213 cells, MMTV-luciferase reporter, dexamethasone, overnight; activation, % at 9.1 µM; 370,000 compounds, 1% hits; AID 652017; in the data active means activation above about 7.8%;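 further: 0% = vehicle wells and 100% = reference activator wells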
DAX1 inh-2 = blocks DAX1 repression of SF-1 activated StAR promoter; inhibition, % at 6.8 µM; HEK293T StAR-luciferase reporter, SF-1/DAX-1 repression relief; 370,000 compounds, 1.1% hits;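 active means inhibition above the mean over all tested compounds plus 3 SD, cut at about 3.6% in these data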;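 further: 0% = DAX-1 cells with DMSO and 100% = cells lacking DAX-1 with DMSO; higher inhibition means more luminescence from relief of DAX-1 repression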
ssDAF-12 act = S. stercoralis DAF-12 activation, primary screen; 370,000 compounds, 1% hits; activation, % at 6.8 µM; HEK293 ssDAF-12/GRIP1 lit1-tk-luc reporter, luminescence; % of 3 µM dafachronic acid response;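 active means activation above the mean over all tested compounds plus 3 SD, cut at about 0.9% in these data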;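 further: 0% = DMSO-only wells and 100% = 3 µM delta7-dafachronic acid wells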
hcDAF-12 act = H. contortus DAF-12 activation, primary screen; HEK293 hcDAF-12 lit1-tk-luc reporter, luminescence; 0% DMSO, 100% Δ7-dafachronic acid; activation, % at 6.8 µM; AID 652067; 370,000 compounds, 1.4% hits;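 active means activation above the mean of all tested compounds plus 3 SD, cut at about 5.5% in these data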;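 further: 100% = response to 3 µM Δ7-dafachronic acid high control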
SMARCA2 act conf = confirmation of SMARCA2 (BRM) function activators; shares compounds with SMARCA2 activ; MG213 cells, MMTV-luciferase with dexamethasone, luminescence, overnight; MG213 cells expressing E1A, Rb sequestered; DMSO wells 0%, reference activator 100%; activation, % at 9.1 µM; 3,500 compounds, 30% hits;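 active means activation above its plate's cutoff, the mean activation of tested wells plus 3 SD, cut at about 7.9% in these data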
GAL4-VP16 Luc = GAL4-VP16 reporter activation counter-screen; shares compounds with SMARCA2 activ; HEK293 GAL4-VP16 pG5luc reporter, luciferase luminescence; scaled: DMSO wells 0%, SAHA wells 100%; activation, % at 9.1 µM; 3,500 compounds, 41% hits; AID 686939;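 active means activation above the solvent-only control well mean plus 3 SD, averaged across control plates, cut at about 5.2% in these data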
* = called active by the depositor; . = no result shown. A selection: hits, their analogues and other compounds. The true share with any hit is near 4.8%.

SMILES	DAX1 inh-1	hgDAF-12 ag	SMARCA2 activ	DAX1 inh-2	ssDAF-12 act	hcDAF-12 act	SMARCA2 act conf	GAL4-VP16 Luc
CCOc1ccccc1N(CC(=O)Nc1ccc(S(=O)(=O)N2CCOCC2)cc1)S(C)(=O)=O	-0.3	0.6	11.7*	0.5	-0.9	0.1	-1.3	1.2
COc1cccc(NC(=O)CN(C)C(=O)CNC(=O)c2ccc(Oc3ccccc3)cc2)c1	0.8	5.0	3.6	0.8	-1.1	0.2	.	.
Cc1cccc(-c2nnc(-c3ccc4ccccc4c3)o2)c1	4.3*	11.6*	10.5*	3.6*	0.4	3.8	6.8	4.3
COc1ccccc1CNc1nc(C)c(C(=O)N(C)C)s1	0.6	0.6	0.6	0.2	-1.0	-1.1	.	.
Nc1ccc(/C=C/C(=O)c2cccs2)cc1	0.8	7.6	11.6*	0.5	-0.5	0.5	9.1*	6.8*
CCN(CC)CCCNC(=O)c1ccc2c3n(nc2c1)-c1ccc(Cl)cc1CO3	1.3	7.7	11.3*	1.1	0.1	2.5	23.2*	7.2*
O=S1(=O)N[C@@H](Cc2ccccc2)COc2cccc(N3CCCC3)c21	.	-1.9	-1.4	0.6	-0.9	-1.0	.	.
COc1ccc(C(=O)C=Cc2cccs2)c(O)c1	-0.4	11.0*	8.2*	3.3	-1.1	2.5	5.4	5.7*
O=S(=O)(c1ccc(F)cc1)N1CCC(c2nc3ccccc3o2)CC1	.	-0.7	-6.8	-1.0	-1.5	-3.2	.	.
COC(=O)N/N=C\c1ccccc1OC/C=C/c1ccccc1	0.8	3.1	5.1	-0.8	-0.3	3.2	.	.
FC(F)(F)c1ccccc1Cn1ccc2ccc(-c3ccc4ccn(Cc5ccccc5C(F)(F)F)c4c3)cc21	.	-1.9	-1.9	-1.0	-0.6	0.6	.	.
Cc1cc(C)cc(NC(=O)c2ccc3nc[nH]c3c2)c1	-1.5	5.7	3.2	0.5	-1.8	-1.1	.	.
COc1ccc2c(c1)C(NC(=O)C(F)(F)F)CC21CCCCC1 (configuration not stated)	.	-1.2	-1.7	0.2	-0.8	0.5	.	.
COc1ccc(CNC(=O)CN=C2NC(=O)C(c3ccccc3)(c3ccccc3)N2)cc1	0.3	0.2	11.5*	0.0	-1.0	-0.5	-0.1	0.1
COC(=O)C1CN(Cc2cn(CCOC(C)=O)nn2)CCS(=O)(=O)N1Cc1ccc(C)cc1 (configuration not stated)	.	-4.0	-0.3	0.4	-0.9	-1.5	.	.
CN(C)c1ccc(-c2ccc3c(=O)c4ccccc4n(C)c3c2)cn1	0.0	10.3	8.5*	0.9	-0.2	1.9	9.8*	10.8*
COC(=O)c1cccc(Oc2cccc(C(F)(F)F)c2)n1	-0.3	-0.3	11.0*	0.1	-0.8	-1.5	1.7	2.2
CN1CCC(=NNC(=O)C(=O)Nc2ccccc2)CC1	0.9	2.9	8.2*	0.9	-1.3	1.3	6.2	1.8
O=C(CSc1nnc(-c2ccco2)o1)c1ccccc1Cl	-1.3	1.2	9.3*	-0.8	-1.5	-0.2	6.3	0.7
C=CCCC(=O)N1C[C@H]2CCN(C)[C@H]2C[C@H]1c1ccccc1Br	.	4.7	0.9	0.6	-0.5	0.6	.	.
Cc1cc(-c2cc(NC(=O)Cc3c[nH]c4ccccc34)ccc2Nc2cccnc2)ccc1F	.	-5.3	-2.0	-1.1	-0.3	1.3	.	.
Cc1cccc(C(=O)N[C@@H]2CC[C@@]34CCCN3C(=O)CCC[C@H]4[C@H]2C)c1	.	2.9	.	.	-1.7	-1.4	.	.
